From the supplement of paper PMC12636033
± gives the standard deviation of the averaged measurements. The full ranking holds about 33,000 sequences; the median of “E-score (rank enrichment, -0.5 to 0.5)” is about -0.0043, and the highest 2% start at about 0.24. This excerpt belongs to a sample that is enriched for the highest values.

Tested on: 2Sp-muMax20 (muMax20 with two 2,6-bis(methyl)pyridine Cys staples)
Test: PBM 8-mer E-score (E-score (rank enrichment, -0.5 to 0.5)); higher = stronger preferential binding
Protocol: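 Protein binding microarray (universal PBM chip covering all 10-mers in fixed probe flanks) with chemically synthesized human Max(13-93) bHLH-LZ analogs (not full-length Max) bearing noncanonical residues (hArg, Tha, Aib, Nle at 65) and aromatic Cys staples. Read-out per 8-mer (and its reverse complement): E-score (rank-based enrichment, -0.5 to 0.5) and Z-score of median probe intensity.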

| Sequence | PBM 8-mer E-score |
| --- | --- |
| TTAGTCAA | -0.0593 ± 0.046 |
| ATCACTTG | 0.101 ± 0.072 |
| CATGCTTC | 0.244 ± 0.013 |
| ATACAAAT | 0.216 ± 0.0091 |
| ACGTGGCT | 0.238 ± 0.019 |
| GATTAATA | 0.274 ± 0.062 |
| ATGATATG | 0.199 ± 0.075 |
| ACACATGT | 0.326 ± 0.044 |
| CGTTGTGA | -0.116 ± 0.13 |
| CTATATCA | 0.24 ± 0.0079 |
| CTGGGATA | -0.0899 ± 0.077 |
| CGTGATCA | 0.245 ± 0.036 |
| GACACCGA | -0.215 ± 0.025 |
| ATAAGGAC | 0.0211 ± 0.092 |
| CCCCATAA | 0.254 ± 0.037 |
| GCCCTCCA | -0.00293 ± 0.051 |
| ACCTCCAG | -0.161 ± 0.079 |
| AATGCTTC | 0.126 ± 0.0042 |
| ATACTACC | 0.147 ± 0.029 |
| GTACCCGA | -0.187 ± 0.12 |
| GGCCCATA | -0.0969 ± 0.099 |
| AATTATCC | 0.0373 ± 0.0027 |
| CCTGGCTC | -0.193 ± 0.028 |
| AATCGATA | 0.122 ± 0.028 |
| AATCCCCA | 0.161 ± 0.02 |

| Sequence | PBM 8-mer E-score |
| --- | --- |
| CCAGACCC | -0.142 ± 0.016 |
| ACACGTAT | 0.178 ± 0.052 |
| ACGGGATA | 0.146 ± 0.0045 |
| ATAACACA | 0.253 ± 0.075 |
| AGCACGTG | 0.4333 ± 0.0023 |
| AGCACATC | 0.0563 ± 0.062 |
| ATATCTCC | 0.197 ± 0.016 |
| ACCCCGCT | -0.0295 ± 0.018 |
| CGCTTAAA | 0.0219 ± 0.026 |
| GAATGTGA | 0.00134 ± 0.14 |
| AGCACATG | 0.263 ± 0.026 |
| AGCGATGC | -0.00497 ± 0.044 |
| AATATGGA | 0.104 ± 0.011 |
| AAACCTGA | -0.0739 ± 0.087 |
| GTATTGGA | 0.0561 ± 0.061 |
| GATTATAA | 0.154 ± 0.034 |
| AGCATTAA | 0.209 ± 0.0096 |
| AAAATAAA | 0.103 ± 0.018 |
| ATGGGGAA | 0.266 ± 0.018 |
| GCGCAAAC | 0.11 ± 0.026 |
| CTATATAC | 0.204 ± 0.022 |
| ATTATAGA | 0.0771 ± 0.056 |
| ACACACAA | 0.0759 ± 0.063 |
| AGGATCAC | 0.0434 ± 0.0027 |
| GCCCGCCC | 0.16 ± 0.039 |

| Sequence | PBM 8-mer E-score |
| --- | --- |
| GACCCTTA | -0.0689 ± 0.0029 |
| AATATATA | 0.186 ± 0.0061 |
| TTTATAAA | 0.246 ± 0.074 |
| GTACCATA | -0.00352 ± 0.14 |
| GCAAATAC | 0.0657 ± 0.013 |
| GTCCAAAA | -0.0163 ± 0.058 |
| AGTATAAA | 0.186 ± 0.048 |
| GACTACAC | 0.016 ± 0.034 |
| CCTCAAGA | 0.175 ± 0.069 |
| ATCTTATC | 0.0505 ± 0.042 |
| CGAGTAAC | -0.108 ± 0.036 |
| CTGCCCGC | -0.0236 ± 0.011 |
| ATTATACC | 0.238 ± 0.031 |
| CACGGATC | -0.305 ± 0.0061 |
| AACTTACC | -0.00702 ± 0.031 |
| ACATGTGG | 0.364 ± 0.031 |
| ACCGTGGC | -0.207 ± 0.036 |
| CCAAGGTA | -0.122 ± 0.08 |
| CATATTAC | 0.0498 ± 0.065 |
| AGACAATA | 0.268 ± 0.026 |
| AATGATAA | 0.0232 ± 0.082 |
| TACGAGAA | 0.0414 ± 0.0095 |
| CCCTAAAG | 0.134 ± 0.057 |
| AATTATTG | 0.196 ± 0.015 |
| CTTTCCCA | -0.0651 ± 0.061 |

| Sequence | PBM 8-mer E-score |
| --- | --- |
| GAACGCAC | -0.0274 ± 0.025 |
| GCGCTCCC | -0.0536 ± 0.052 |
| TCACCACA | 0.209 ± 0.055 |
| GACGTGAC | 0.0337 ± 0.019 |
| ACTGATAT | 0.0652 ± 0.073 |
| ATTAACGA | 0.0547 ± 0.19 |
| AACGTGTC | 0.0326 ± 0.036 |
| ATGGATGA | 0.053 ± 0.022 |
| GAGTAAGC | -0.0367 ± 0.065 |
| CGGAATGA | -0.155 ± 0.06 |
| CCGAAGCC | -0.258 ± 0.035 |
| AGTAGGAG | -0.0281 ± 0.053 |
| CGGGGACA | -0.0692 ± 0.1 |
| CCTCCCAA | 0.0742 ± 0.037 |
| GTAGAATA | 0.253 ± 0.0027 |
| ATAGACTC | 0.154 ± 0.021 |
| ACCCCGGC | -0.00709 ± 0.083 |
| ACATATAA | 0.333 ± 0.0052 |
| GTATATTA | 0.243 ± 0.0031 |
| AATTATCA | 0.198 ± 0.045 |
| AACATAAG | 0.0487 ± 0.042 |
| TATGTGAA | 0.308 ± 0.017 |
| TACTAGTA | 0.25 ± 0.055 |
| CTATGTGC | 0.13 ± 0.017 |
| CTACCGGA | -0.147 ± 0.0082 |

| Sequence | PBM 8-mer E-score |
| --- | --- |
| TGCTTACA | 0.114 ± 0.016 |
| AGCATTAT | 0.266 ± 0.05 |
| CAAAGAGG | 0.00199 ± 0.021 |
| GACGACTA | 0.138 ± 0.051 |
| AAAATATG | 0.114 ± 0.021 |
| ACCAGCAG | -0.0797 ± 0.013 |
| ATCATATG | 0.138 ± 0.065 |
| CGAATTTA | 0.131 ± 0.035 |
| AGGAGGGG | 0.269 ± 0.0072 |
| ACCACTTC | 0.0215 ± 0.0022 |
| CACGGCGA | -0.0774 ± 0.0095 |
| ACCTGGTA | -0.129 ± 0.0054 |
| AAATCCCG | 0.1036 ± 0.0009 |
| AACGACTA | 0.0385 ± 0.073 |
| AATTGGGT | 0.2483 ± 0.0021 |
| CCCGTAGA | -0.219 ± 0.0027 |
| ACCCGCCG | 0.131 ± 0.01 |
| ACCATTCT | 0.0547 ± 0.046 |
| CTCATTAC | 0.197 ± 0.087 |
| ATAATACA | 0.271 ± 0.0055 |
| AGTCACGG | -0.147 ± 0.052 |
| AAGGTATG | 0.149 ± 0.056 |
| AATCATGT | 0.239 ± 0.04 |
| CTAATATA | 0.1721 ± 0.00093 |
| ACTGTAGG | 0.0115 ± 0.027 |

| Sequence | PBM 8-mer E-score |
| --- | --- |
| CGCCTCCC | 0.00831 ± 0.026 |
| TGGAACCA | -0.0848 ± 0.06 |
| CCCACCAA | 0.127 ± 0.019 |
| CTCTAGTA | 0.125 ± 0.045 |
| CCACGCGG | 0.448 ± 0.016 |
| AATTCCGA | -0.0265 ± 0.07 |
| ACAATACC | 0.273 ± 0.015 |
| CCTACTAG | 0.107 ± 0.023 |
| ATGGGGTC | 0.0299 ± 0.041 |
| AGCGCGCC | 0.123 ± 0.087 |
| CCTTTTTA | -0.0668 ± 0.03 |
| ACACCAGA | -0.0516 ± 0.0077 |
| CCCCAGGG | -0.293 ± 0.032 |
| GGGAGTTA | 0.245 ± 0.029 |
| CTGTCATA | 0.179 ± 0.043 |
| ATTGTTTA | -0.0168 ± 0.043 |
| GGTAAGAC | -0.0928 ± 0.022 |
| ATTACATG | 0.242 ± 0.037 |
| ACGTGGCA | 0.217 ± 0.094 |
| GGAACATA | 0.0521 ± 0.044 |
| CTGCCCAA | -0.0288 ± 0.022 |
| AGGTGTCG | -0.0243 ± 0.082 |
| GCGTCCAA | 0.016 ± 0.062 |
| ACGCACGT | 0.277 ± 0.0066 |
| GTCCACCA | -0.0165 ± 0.0032 |

| Sequence | PBM 8-mer E-score |
| --- | --- |
| GACCTGCC | -0.149 ± 0.014 |
| TGACCCCA | 0.108 ± 0.02 |
| TACAAGAA | 0.213 ± 0.018 |
| CTCCCCAC | 0.278 ± 0.015 |
| AAAGCTAT | 0.0921 ± 0.032 |
| ATATGGAG | 0.127 ± 0.014 |
| AATCCCGG | -0.104 ± 0.0059 |
| CTATAATA | 0.0904 ± 0.023 |
| CATCCCCA | 0.145 ± 0.0068 |
| ATCACGAG | -0.0973 ± 0.13 |
| ACGGGTGA | -0.227 ± 0.052 |
| CTCGATCA | 0.0252 ± 0.013 |
| GAATCCAA | 0.132 ± 0.0084 |
| ACGTGGTG | 0.236 ± 0.017 |
| ATATTAAA | 0.2641 ± 0.001 |
| CATGAACA | -0.0306 ± 0.058 |
| TTGTACAA | 0.331 ± 0.11 |
| ACACATGG | 0.194 ± 0.019 |
| ATGGGGCA | 0.11 ± 0.12 |
| ATGTGTGC | -0.0334 ± 0.049 |
| CCCGTCCA | -0.241 ± 0.017 |
| CGATATAG | 0.116 ± 0.068 |
